C diff growth: C. difficile growth inhibitors, primary screen, HTS | Clostridium difficile clinical isolate growth, OD600, 24 h; active compounds read low | growth activity, negative = inhibition, % at 16 µg/mL (by protocol) | 0.25% of 86,000 active | AID 1259249, 2017;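 active means mean growth activity at or below -80% and every replicate also at or below -80%; inconclusive means mean at or below -80% but some replicate above -80%; inactive means mean growth activity above -80%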
T cruzi growth-1: T. cruzi intracellular proliferation inhibitors, primary screen, cell-based, beta-gal Tulahuen parasites, NIH3T3 host, luminescence; inhibition, % at 8.34 µM; AID 624255, 2012; T. cruzi beta-gal in NIH3T3, GalScreen luminescence, 90 h; 5.9% of 77,000 active;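 active means mean inhibition above about 93%, with at least 55% of replicates each passing it, limit read from the data, passing the limit was not always enough; inconclusive means only one of those two conditions holds; inactive means neither condition holds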
Pf Dd2 growth: P. falciparum Dd2 growth inhibitors, primary screen, SYBR Green fluorescence, single dose replicates; 72 h; active compounds read low; activity change, % at 10 µM; 2.3% of 94,000 active; in the data active means activity change below about -80%; inconclusive means no clear call, values can overlap the other calls
T cruzi growth-2: T. cruzi intracellular proliferation inhibitors, confirmation, cell-based, NIH3T3 host, beta-gal parasite, luminescence, cherry-pick; shares compounds with T cruzi growth-1; T. cruzi beta-gal in NIH3T3, GalScreen luminescence, 90 h; inhibition, % at 8.35 µM; 72% of 5,600 active; AID 651739, 2012;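 active means mean replicate inhibition above about 95% and at least 55% of replicates individually reaching it, limit read from the data; inconclusive means only one of the two criteria is met; inactive means neither criterion is met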
T cruzi growth-3: inhibitors of intracellular T. cruzi replication, confirmation, NIH3T3 host cells, beta-gal parasites, cherry-pick, set 2. shares compounds with T cruzi growth-1. T. cruzi beta-gal in NIH3T3, GalScreen luminescence, 90 h. inhibition, % at 2.09 µM. 21% of 5,600 active. AID 651740, 2012;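 active means mean inhibition above about 95%, with at least 55% of replicates also reaching it, limit read from the data; inconclusive means meets just one of the two conditions; inactive means meets neither condition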
NIH3T3 tox: cytotoxicity in mouse NIH/3T3 fibroblasts, confirmation, cytotoxicity control for T. cruzi proliferation inhibitor project, cell-based, cherry-pick, single point; shares compounds with T cruzi growth-1; NIH/3T3 viability, CellTiter-Glo ATP luminescence, 90 h; cytotoxicity (signal decrease), % at 8.35 µM; 14% of 5,600 active; AID 651742, 2012;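 active means mean signal decrease across replicates above about 35% based on untreated-well scatter, with enough replicates individually passing, limit read from the data; inconclusive means no rule stated though some were filed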
3T3 cytotox 2: NIH/3T3 fibroblast cytotoxicity, confirmation, cytotoxicity control, cell-based, cherry-pick, single point, set 2; shares compounds with T cruzi growth-1; NIH/3T3 viability, CellTiter-Glo ATP luminescence, 90 h; inhibition, % at 24.9 µM; 56% of 5,600 active;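 active means mean loss of cell viability signal at or above a set limit, and enough replicates individually reaching it; inconclusive means meets only the mean limit or only the replicate share; inactive means meets neither condition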
Of the large screens only hits and unclear results are named; the others gave an inactive call (follow-up assays come after a bar, where shown). Most compounds without a hit are left out; they make up all but 6.8% or so of the library.

CCS(=O)(=O)N1CCCCN2[C@@H](CO)[C@H](c3ccc(-c4cccc(C#N)c4)cc3)[C@@H]2C1	none
N#C[C@@H]1[C@H](c2ccc(C#Cc3cccc(F)c3)cc2)[C@@H](CO)N1C(=O)C1CCC1	T cruzi growth-1 106.6 | T cruzi growth-2 102.7 | T cruzi growth-3 107.9 | NIH3T3 tox inactive | 3T3 cytotox 2 79.8
O=C1CN(S(=O)(=O)c2ccccc2)C[C@H]2[C@H](c3ccc(Br)cc3)[C@H](CO)N12	none (no result: T cruzi growth-1)
COc1ccccc1C#Cc1cnc2c(c1)C(=O)N([C@H](C)CO)C[C@@H](C)[C@H](CN(C)C(=O)CC1CC1)O2	T cruzi growth-1 108 | T cruzi growth-2 102 | T cruzi growth-3 inactive | NIH3T3 tox inactive | 3T3 cytotox 2 39
COc1ccc(S(=O)(=O)Nc2ccc3c(c2)C(=O)N([C@H](C)CO)C[C@@H](C)[C@@H](CN(C)S(=O)(=O)c2cccs2)OCCCC[C@H](C)O3)cc1	T cruzi growth-1 100 | T cruzi growth-2 inactive | T cruzi growth-3 inactive | NIH3T3 tox inactive | 3T3 cytotox 2 inactive
CCS(=O)(=O)N1[C@H](CO)[C@H](c2ccc(C#CC(C)C)cc2)[C@@H]1C#N	none
COc1ccccc1C(=O)Nc1ccc2c(c1)C(=O)N(C)[C@H]1CC[C@H](CC(=O)Nc3cccc(C(C)C)c3)O[C@@H]1CO2	T cruzi growth-1 inconclusive (no result: Pf Dd2 growth) | T cruzi growth-2 106 | T cruzi growth-3 inactive | NIH3T3 tox inactive | 3T3 cytotox 2 inactive
C[C@@H]1CN([C@H](C)CO)S(=O)(=O)c2ccc(C#CCC3CCCC3)cc2O[C@H]1CN(C)C	none
C[C@H]1CCCCO[C@@H](CN(C)Cc2ccc(C(F)(F)F)cc2)[C@@H](C)CN([C@@H](C)CO)C(=O)c2cc(NC(=O)Nc3ccc4c(c3)OCO4)ccc2O1	none (no result: C diff growth)
CCCC#Cc1ccc2c(c1)O[C@H](CN(C)S(=O)(=O)c1cccc(F)c1)[C@@H](C)CN([C@@H](C)CO)S2(=O)=O	T cruzi growth-1 114 | T cruzi growth-2 100 | T cruzi growth-3 117 | NIH3T3 tox inactive | 3T3 cytotox 2 104
O=C(c1cccc(F)c1)N1CCCCN2[C@H](C1)[C@@H](c1ccc(-c3ccncc3)cc1)[C@@H]2CO	none
COc1ccc(C#Cc2ccc([C@@H]3[C@H](CO)N4CCCCN(S(=O)(=O)c5ccccc5)C[C@@H]34)cc2)cc1	none
CCCC#Cc1ccc([C@H]2[C@@H](CO)N3CCCCN(Cc4cncnc4)C[C@H]23)cc1	none
O=S(=O)(c1ccccc1)N1CCCCN2[C@@H](CO)[C@@H](c3ccc(C#Cc4cccnc4)cc3)[C@@H]2C1	T cruzi growth-1 113 | T cruzi growth-2 112 | T cruzi growth-3 107 | NIH3T3 tox inactive | 3T3 cytotox 2 91
OC[C@H]1[C@H](c2ccc(C#CC3(O)CCCC3)cc2)[C@H]2CN(Cc3ccccc3F)CCCCN21	none
CC(C)NC(=O)NCC[C@@H]1CC[C@H](NS(=O)(=O)c2ccc(Oc3ccccc3)cc2)[C@H](CO)O1	none (no result: C diff growth)
CCCC#Cc1ccc2c(c1)O[C@@H](CN(C)S(=O)(=O)c1cccc(F)c1)[C@H](C)CN([C@@H](C)CO)S2(=O)=O	T cruzi growth-1 124 | T cruzi growth-2 106 | T cruzi growth-3 108 | NIH3T3 tox inactive | 3T3 cytotox 2 67
O=C(c1cccc(F)c1)N1CCCCN2[C@H](CO)[C@H](c3ccc(-c4ccc(F)cc4)cc3)[C@@H]2C1	T cruzi growth-1 111 | T cruzi growth-2 110 | T cruzi growth-3 95 | NIH3T3 tox inactive | 3T3 cytotox 2 65
C[C@@H]1CN([C@H](C)CO)C(=O)Cc2cc(NC(=O)Nc3cccc4ccccc34)ccc2O[C@H]1CN(C)Cc1ccc2c(c1)OCO2	T cruzi growth-1 inconclusive | T cruzi growth-2 106.8 | T cruzi growth-3 inactive | NIH3T3 tox inactive | 3T3 cytotox 2 inactive
CN1CCN(C(=O)C[C@H]2CC[C@H]3[C@@H](COC[C@@H](O)CN3C(=O)Nc3ccc4c(c3)OCO4)O2)CC1	none
Cc1cc(C(=O)Nc2cccc3c2O[C@H](CN(C)Cc2ccncc2)[C@@H](C)CN([C@H](C)CO)C3=O)n(C)n1	none
CC(C)C#Cc1ccc2c(c1)O[C@H](CN(C)C(=O)Nc1ccccc1)[C@@H](C)CN([C@@H](C)CO)S2(=O)=O	none (no result: T cruzi growth-1)
C[C@H](CO)N1C[C@H](C)[C@H](CN(C)Cc2ccc3c(c2)OCO3)Oc2ccc(NC(=O)Nc3ccccc3)cc2CC1=O	none
COc1ccccc1C#Cc1ccc2c(c1)O[C@@H](CN(C)C)[C@@H](C)CN([C@H](C)CO)S2(=O)=O	none (no result: T cruzi growth-1)
C[C@@H]1CN([C@@H](C)CO)C(=O)c2cccc(NC(=O)c3nc4ccccc4s3)c2O[C@@H]1CN(C)Cc1ccccc1	none
C[C@H]1CN([C@@H](C)CO)C(=O)c2cc(NC(=O)c3ccncc3)ccc2O[C@H]1CN(C)Cc1ccccc1	none
COc1ccc(S(=O)(=O)N(C)C[C@@H]2Oc3c(NC(=O)c4nc5ccccc5s4)cccc3C(=O)N([C@@H](C)CO)C[C@H]2C)cc1	none (no result: C diff growth)
C[C@H](CO)N1C[C@H](C)[C@@H](CN(C)Cc2ccc(Cl)c(Cl)c2)OCCCC[C@H](C)Oc2ccc(NS(=O)(=O)c3cccs3)cc2C1=O	T cruzi growth-1 inconclusive | T cruzi growth-2 inactive | T cruzi growth-3 107 | NIH3T3 tox inactive | 3T3 cytotox 2 104
CN1C(=O)c2cc(NC(=O)c3ccc(F)cc3)ccc2OC[C@@H]2O[C@@H](CC(=O)NC3CCC3)CC[C@@H]21	none
CCCC#Cc1ccc2c(c1)O[C@@H](CN(C)C(=O)CC1CC1)[C@@H](C)CN([C@@H](C)CO)S2(=O)=O	none
C[C@@H]1CCCCO[C@H](CN(C)Cc2ccc3c(c2)OCO3)[C@@H](C)CN([C@@H](C)CO)C(=O)c2cc(NC(=O)Nc3ccc(C(F)(F)F)cc3)ccc2O1	C diff growth -100, T cruzi growth-1 inconclusive | T cruzi growth-2 97 | T cruzi growth-3 116 | NIH3T3 tox 117 | 3T3 cytotox 2 104
COc1ccccc1-c1ccc2c(c1)O[C@@H](CN(C)S(=O)(=O)c1ccc(C)cc1)[C@@H](C)CN([C@@H](C)CO)S2(=O)=O	T cruzi growth-1 127.0 | T cruzi growth-2 105.2 | T cruzi growth-3 105.5 | NIH3T3 tox 52.8 | 3T3 cytotox 2 44.0
C[C@@H]1CCCCO[C@@H](CN(C)Cc2ccc(C(F)(F)F)cc2)[C@H](C)CN([C@H](C)CO)C(=O)c2cc(NC(=O)Nc3ccc4c(c3)OCO4)ccc2O1	none (no result: C diff growth)
Cc1ccccc1-c1ccc([C@H]2[C@@H](CO)N3CCCCN(C(=O)Nc4ccccc4)C[C@@H]23)cc1	none

High-throughput results from PubChem BioAssay.
